# The sample as a whole holds a higher share of the strongest signals than the screen did.
# B1: XCL (Xerocomus chrysenteron) (protein)
# chain: MSYSITLRVYQTNRDRGYFSIVEKTVWHFANGGTWSEANGAHTLTQGGSGTSGVLRFLSTKGERITVAVGVHNYKRWCDVVTGLKPDETALVINPQYYNNGGRDYVREKQLAEYSVTSAIGTKVEVVYTVAEGNNLEANVIFS
# Legend:
# Assay in all cases: glycan array binding signal (z-score within array); higher = stronger binding
# Conditions in all cases: glycan notation: IUPAC condensed, linker removed
# [1] = target: Fuc(a1-2)Gal(b1-4)GlcNAc(b1-3)[Fuc(a1-2)Gal(b1-4)GlcNAc(b1-6)]GalNAc
# Method in brief: (§1)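 Glycan array data came from 3228 arrays in the Consortium for Functional Glycomics database, and only arrays with an available protein sequence were kept. Glycan names were put into IUPAC-condensed notation, and columns mapping to the same glycan were averaged. The binding signal is a within-array Z-score, averaged across arrays of one protein sequence run at different concentrations or buffers and across linkers. A negative Z-score can be read as non-binding.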
# [2] = target: Fuc(a1-2)[Gal(a1-3)]Gal(b1-3)GalNAc
# Method in brief: as §1
# [3] = target: Fuc(a1-2)[Gal(a1-3)]Gal(b1-3)GlcNAc(b1-3)GalNAc
# Method in brief: as §1
# [4] = target: Fuc(a1-2)[GalNAc(a1-3)]Gal
# Method in brief: as §1
# [5] = target: Fuc(a1-2)[GalNAc(a1-3)]Gal(b1-3)GlcNAc(b1-3)GalNAc
# Method in brief: as §1
# [6] = target: Fuc(a1-3)[Gal(b1-4)]GlcNAc(b1-2)Man(a1-3)[Fuc(a1-3)[Gal(b1-4)]GlcNAc(b1-2)Man(a1-6)]Man(b1-4)GlcNAc(b1-4)GlcNAc
# Method in brief: as §1
# [7] = target: Fuc(a1-3)[Gal(b1-4)]GlcNAc(b1-3)Gal(b1-3)[Fuc(a1-4)]GlcNAc
# Method in brief: as §1
# [8] = target: Gal(a1-3)GalNAc
# Method in brief: as §1
# [9] = target: Gal(b1-3)GalNAc(a1-3)[Fuc(a1-2)]Gal(b1-4)GlcNAc
# Method in brief: as §1
# [10] = target: Gal(b1-4)GlcNAc(b1-2)Man(a1-3)[Man(a1-6)]Man(b1-4)GlcNAc(b1-4)GlcNAc
# Method in brief: as §1
# [11] = target: Gal(b1-4)GlcNAc(b1-3)[Gal(b1-4)GlcNAc(b1-6)]GalNAc
# Method in brief: as §1
# [12] = target: Gal3S(b1-3)GalNAc
# Method in brief: as §1
# [13] = target: Gal3S(b1-3)[Fuc(a1-4)]GlcNAc
# Method in brief: as §1
# [14] = target: Gal6S(b1-3)GlcNAc6S
# Method in brief: as §1
# [15] = target: Glc(b1-4)Glc
# Method in brief: as §1
# [16] = target: GlcNAc(a1-4)Gal(b1-4)GlcNAc
# Method in brief: as §1
# [17] = target: GlcNAc(a1-4)Gal(b1-4)GlcNAc(b1-3)Gal(b1-4)GlcNAc(b1-3)Gal(b1-4)GlcNAc
# Method in brief: as §1
# [18] = target: GlcNAc(b1-2)Gal(b1-3)GalNAc
# Method in brief: as §1
# [19] = target: GlcNAc(b1-2)Man(a1-3)[GlcNAc(b1-2)Man(a1-6)]Man(b1-4)GlcNAc(b1-4)GlcNAc
# Method in brief: as §1
# [20] = target: GlcNAc(b1-2)Man(a1-3)[GlcNAc(b1-4)][GlcNAc(b1-2)Man(a1-6)]Man(b1-4)GlcNAc(b1-4)GlcNAc
# Method in brief: as §1
# [21] = target: GlcNAc(b1-2)[GlcNAc(b1-4)]Man(a1-3)[GlcNAc(b1-4)][GlcNAc(b1-2)Man(a1-6)]Man(b1-4)GlcNAc(b1-4)GlcNAc
# Method in brief: as §1
# [22] = target: GlcNAc(b1-2)[GlcNAc(b1-6)]Man(a1-6)[GlcNAc(b1-2)Man(a1-3)][GlcNAc(b1-4)]Man(b1-4)GlcNAc(b1-4)GlcNAc
# Method in brief: as §1
# [23] = target: GlcNAc(b1-3)Gal
# Method in brief: as §1
# [24] = target: GlcNAc(b1-3)Gal(b1-3)GalNAc
# Method in brief: as §1
# [25] = target: GlcNAc(b1-3)[GlcNAc(b1-4)][GlcNAc(b1-6)]GlcNAc
# Method in brief: as §1
# [26] = target: GlcNAc(b1-3)[GlcNAc(b1-6)]GalNAc
# Method in brief: as §1
# [27] = target: GlcNAc(b1-4)Gal(b1-4)GlcNAc
# Method in brief: as §1
# [28] = target: Kdn(a2-3)Gal(b1-4)Glc
# Method in brief: as §1
# [29] = target: Neu5Ac(a2-3)Gal(b1-3)GalNAc6S
# Method in brief: as §1
# [30] = target: Neu5Ac(a2-3)Gal(b1-4)GlcNAc(b1-2)Man(a1-3)[Neu5Ac(a2-6)Gal(b1-4)GlcNAc(b1-2)Man(a1-6)]Man(b1-4)GlcNAc(b1-4)GlcNAc
# Method in brief: as §1
binder,measurement,setting,value
B1,glycan array binding signal (z-score),[1],-0.27
same,glycan array binding signal (z-score),[2],-0.324
same,glycan array binding signal (z-score),[3],-0.303
same,glycan array binding signal (z-score),[4],-0.237
same,glycan array binding signal (z-score),[5],-0.249
same,glycan array binding signal (z-score),[6],-0.324
same,glycan array binding signal (z-score),[7],-0.31
same,glycan array binding signal (z-score),[8],-0.207
same,glycan array binding signal (z-score),[9],3.43
same,glycan array binding signal (z-score),[10],-0.272
same,glycan array binding signal (z-score),[11],-0.282
same,glycan array binding signal (z-score),[12],3.44
same,glycan array binding signal (z-score),[13],-0.322
same,glycan array binding signal (z-score),[14],-0.321
same,glycan array binding signal (z-score),[15],-0.304
same,glycan array binding signal (z-score),[16],2.15
same,glycan array binding signal (z-score),[17],5.84
same,glycan array binding signal (z-score),[18],-0.139
same,glycan array binding signal (z-score),[19],4.71
same,glycan array binding signal (z-score),[20],5.38
same,glycan array binding signal (z-score),[21],4.92
same,glycan array binding signal (z-score),[22],3.42
same,glycan array binding signal (z-score),[23],0.225
same,glycan array binding signal (z-score),[24],3.71
same,glycan array binding signal (z-score),[25],0.592
same,glycan array binding signal (z-score),[26],0.896
same,glycan array binding signal (z-score),[27],-0.303
same,glycan array binding signal (z-score),[28],-0.294
same,glycan array binding signal (z-score),[29],3.87
same,glycan array binding signal (z-score),[30],-0.32
